Assay results published in PubChem BioAssay.
Active and inactive are the calls of the source.

assay: growth effects on S. cerevisiae YJM789 – YJM789 clinical isolate, OD600, 24 h, basal, primary screen (AID 1089); settings: higher = more signal, called active from +8 up or from −8 down;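 note: growth of clinical yeast isolate S. cerevisiae YJM 789 seeded 1000 cells per well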
Note: test concentration not given here.

z-score, inactive:
COC(=O)c1c(CC[C@@H](CO)NC(=O)N[C@H](Cc2ccccc2)Cn2cc(-c3ccccc3N)nn2)oc(C(C)=O)c1C(=O)OC -0.231, CC(CCN1CCc2nc(-c3ccccc3)c(-c3ccccc3)cc2C1)=NOC(C)CN1CCCCc2nc(C)c(C)cc21 (stereo unspecified) -1.03, CCCNC(=O)[C@@H]1c2ccccc2C(=O)N(Cc2ccccc2Cl)[C@H]1c1ccc(CO)cc1 -0.0545, COc1ccc(O[C@H]2C=C[C@@H](c3ccccc3)O[C@@H]2COC(=O)CCC(C)=NOCC[C@@H]2C=C[C@H](OC(C)=O)[C@@H](COC(C)=O)O2)cc1 -0.209, CC(C)OC(=O)C=C1C[C@@H](c2ccc(C#N)cc2)O[C@@H](c2ccc(C#N)cc2)O1 0.149, CCCC=C(CCC)[C@@H](NC(=O)c1ccc(-c2ccccc2)cc1)c1ccc(C(=O)OC)cc1 0.806, CCCC[C@@H](O)C1=C(C)C[C@H]2C(=O)N(Cc3ccccc3)C(=O)[C@H]2[C@H]1CO -0.812, COCCNC(=O)OCC1CCCC2(CC(OC(=O)NCCc3ccc(F)cc3)CC(CCC(=O)N[C@@H](C)C(=O)OC)O2)O1 (stereo partly specified) 0.104, C[N+](C)(C)CCCCCCNC(=O)[C@@H]1C[C@@H]2C(=O)N3CCC[C@H]3C(=O)N2[C@@H]1c1cccc(OCCO)c1 -1.6, CC(C)C[C@@H]1NC(=O)[C@H]2C[C@@H](C(=O)O)[C@@H](c3ccc(O)cc3)N2C1=O 0.634, O=C1O[C@@H](c2ccccc2)[C@@H](c2ccccc2)N2[C@@H](c3ccccc3OCCO)[C@]3(C(=O)Nc4ccc(C#CCCO)cc43)[C@@H](C(=O)O)[C@H]12 1.14, CO[C@H]1COC(=O)[C@H](C)COC(=O)CC=C[C@@H](C)[C@H](OC)COC(=O)CC=C[C@@H]1C 0.0305, C=CCC(OC(C)=O)[C@@H]1[C@@H](N(Cc2cc3ccccc3o2)C(=O)Cc2ccc(F)cc2)c2cc(OCCCO)ccc2N1C(=O)Cc1ccc(OC)cc1 (stereo partly specified) -1.54, CO[C@@H]1COC(=O)[C@H](C)NC(=O)[C@@H](C)COC(=O)CCC[C@H]1C -0.11, CC(C)(C)OC(=O)CC[C@]1(C(N)=O)COC(c2ccc(OCCCO)cc2)=N1 0.0433

assay: S. pombe growth modifiers, basal conditions – strain 972, OD600, 24 h, no modulator, primary screen (AID 1090);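 note: basal condition with compound alone and no growth modifier present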; settings: S. pombe 972 growth, higher = more signal, called active from +8 up or from −8 down

z-score, inactive:
CCOC(=O)[C@H](Cc1ccccc1)NC(=O)CCC1CC(OC(=O)NCc2ccc3c(c2)OCO3)CC2(CCCC(COC(=O)NCc3cccc(C(F)(F)F)c3)O2)O1 (stereo partly specified) 0.926, CC(=O)OC[C@H]1O[C@@H](ON=C[C@@H](C)[C@H](OCc2ccccc2)C(C)C)[C@H](OC(C)=O)[C@@H](OC(C)=O)[C@@H]1OC(C)=O 0.0572, O=C1[C@H]2[C@H]3[C@H](O)[C@H](O)CC(=NOCc4ccccc4)[C@H]3CC[C@H]2C(=O)N1C[C@@H]1CCCO1 0.531, CO[C@@H]1COC(=O)[C@@H]2CCCN2C(=O)[C@@H](C)COC(=O)[C@H](COCc2ccccc2)NC(=O)CC=C[C@H]1C 0.263, C=C(/C(=C/C[C@H](OC(C)=O)c1ccc(OCCO)cc1)c1cnc2ccccc2c1)C(C)C -2.26, COC(=O)CC=C[C@@H](C)[C@H](OC)c1ccccc1Br -0.636, COc1ccccc1CN1C(=O)c2ccccc2[C@@H](C(=O)NCC(F)(F)F)[C@@H]1c1ccc(CO)cc1 0.74, O=C1[C@H]2[C@H]3[C@H](O)[C@H](O)CC(=NO[C@@H]4O[C@H](CO)[C@@H](O)[C@H](O)[C@H]4O)[C@H]3CC[C@H]2C(=O)N1C1CCCCC1 0.506, CC(C)=CCCC(C)=CCON=C1C[C@@H](O)[C@@H](O)[C@@H]2[C@@H]3C(=O)N(C[C@@H]4CCCO4)C(=O)[C@@H]3CC[C@@H]12 0.574, C=CC[C@@H]1C=C[C@H](ON=C2c3cc(OC)ccc3O[C@H](c3cccc(OC)c3)[C@H]2O)[C@@H](CO)O1 -0.851, CCc1cc2c(nc1CC)CCN(CCC(C)=NOC[C@@H](O)COCc1ccco1)C2 -0.871, CCN1C(=O)[C@H]2[C@H]3[C@H](O)[C@H](O)CC(=NOC(C)CN4CCCCc5nc(C)c(C)cc54)[C@@H]3CC[C@H]2C1=O (stereo partly specified) 0.634, COCCOC(=O)N1C(=O)[C@@]2(c3cc(C#CC4(O)CCCCCC4)ccc31)[C@H](c1ccc(OCCO)cc1)N1[C@H](c3ccccc3)[C@H](c3ccccc3)OC(=O)[C@H]1[C@@H]2C(=O)NC[C@H](O)c1ccccc1 0.874, CC1CC/C=C\[C@H]2OC34C=CCN(C(C)C)C(=O)[C@H]3N(CCCO)C(=O)[C@@H]4C2C(=O)O1 (stereo partly specified) -1.14, CCCNC(=O)OC[C@H]1O[C@H](CCON=CC[C@@H]2C=C[C@H](OC(C)=O)[C@@H](COC(C)=O)O2)C=C[C@@H]1Oc1ccc(OC)cc1 0.115, Cc1ccc(S[C@]2(C(=O)O)CC(=O)N(Cc3ccccc3)[C@@H]2c2ccc(CO)cc2I)cc1 -1.17, CC(=O)C[C@H](O)[C@@H](NC(=O)OC(C)(C)C)C(C)C -0.644, COC(=O)C1=CCC(c2cccc(Cl)c2)O1 (stereo unspecified) -1.54, COCCCNC(=O)[C@@]1(CCS(=O)(=O)c2ccccc2)N=C(c2ccc(OCCCO)cc2)O[C@H]1c1ccccc1 -0.692, O=C(NN=C1C[C@@H](O)[C@@H](O)[C@@H]2[C@@H]3C(=O)N(c4cccc(Oc5ccccc5)c4)C(=O)[C@@H]3CC[C@@H]12)OCc1ccccc1 0.588, CCOC(=O)NN=C1C[C@@H](O)[C@@H](O)[C@@H]2[C@@H]3C(=O)N(C[C@@H]4CCCO4)C(=O)[C@@H]3CC[C@@H]12 -0.408, COC(=O)c1c(CC[C@@H](CO)NC(=O)N[C@H](Cc2ccccc2)Cn2cc(-c3ccccc3N)nn2)oc(C(C)=O)c1C(=O)OC -1.15, CC(CCN1CCc2nc(-c3ccccc3)c(-c3ccccc3)cc2C1)=NOC(C)CN1CCCCc2nc(C)c(C)cc21 (stereo unspecified) -3.01, CCCNC(=O)[C@@H]1c2ccccc2C(=O)N(Cc2ccccc2Cl)[C@H]1c1ccc(CO)cc1 -0.64, COc1ccc(O[C@H]2C=C[C@@H](c3ccccc3)O[C@@H]2COC(=O)CCC(C)=NOCC[C@@H]2C=C[C@H](OC(C)=O)[C@@H](COC(C)=O)O2)cc1 0.951, CC(C)OC(=O)C=C1C[C@@H](c2ccc(C#N)cc2)O[C@@H](c2ccc(C#N)cc2)O1 -2.93, CCCC=C(CCC)[C@@H](NC(=O)c1ccc(-c2ccccc2)cc1)c1ccc(C(=O)OC)cc1 1.77, CCCC[C@@H](O)C1=C(C)C[C@H]2C(=O)N(Cc3ccccc3)C(=O)[C@H]2[C@H]1CO -2.19, COCCNC(=O)OCC1CCCC2(CC(OC(=O)NCCc3ccc(F)cc3)CC(CCC(=O)N[C@@H](C)C(=O)OC)O2)O1 (stereo partly specified) -0.0142, C[N+](C)(C)CCCCCCNC(=O)[C@@H]1C[C@@H]2C(=O)N3CCC[C@H]3C(=O)N2[C@@H]1c1cccc(OCCO)c1 -0.0376, CC(C)C[C@@H]1NC(=O)[C@H]2C[C@@H](C(=O)O)[C@@H](c3ccc(O)cc3)N2C1=O -0.213, O=C1O[C@@H](c2ccccc2)[C@@H](c2ccccc2)N2[C@@H](c3ccccc3OCCO)[C@]3(C(=O)Nc4ccc(C#CCCO)cc43)[C@@H](C(=O)O)[C@H]12 -0.82, CO[C@H]1COC(=O)[C@H](C)COC(=O)CC=C[C@@H](C)[C@H](OC)COC(=O)CC=C[C@@H]1C -0.818, C=CCC(OC(C)=O)[C@@H]1[C@@H](N(Cc2cc3ccccc3o2)C(=O)Cc2ccc(F)cc2)c2cc(OCCCO)ccc2N1C(=O)Cc1ccc(OC)cc1 (stereo partly specified) -0.644, CO[C@@H]1COC(=O)[C@H](C)NC(=O)[C@@H](C)COC(=O)CCC[C@H]1C 0.381, CC(C)(C)OC(=O)CC[C@]1(C(N)=O)COC(c2ccc(OCCCO)cc2)=N1 -0.391
